Measurements from the supplement of paper PMC11732987, “Enantioselective OTUD7B fragment discovery through chemoproteomics screening and high-throughput optimisation” (Communications Chemistry, 2025).
Values without a mark were called inactive.

Experiments:
Assay in all cases: log2 ratio of Biotin-Ahx-Ub-VS probe labelling (fragment/DMSO); higher = less target engagement (more negative = stronger competition), active = hit call of the paper (q ≤ 0.05, log2 ratio ≤ -1)
Conditions in all cases: compound concentration: 200 uM; treatment time: 3 h
OTUD6B = molecular target: T1, OTUD6B (UniProt Q8N6M0)
T1 sequence (whole entry): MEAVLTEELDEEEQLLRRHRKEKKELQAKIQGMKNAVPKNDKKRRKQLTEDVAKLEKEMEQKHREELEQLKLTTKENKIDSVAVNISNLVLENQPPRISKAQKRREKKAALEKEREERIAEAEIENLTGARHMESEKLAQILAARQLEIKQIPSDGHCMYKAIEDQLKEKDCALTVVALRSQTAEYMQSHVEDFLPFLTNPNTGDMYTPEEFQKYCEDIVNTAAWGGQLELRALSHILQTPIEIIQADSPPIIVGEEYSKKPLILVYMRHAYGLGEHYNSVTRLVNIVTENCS
How it was run: (§1)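 Labelling with Biotin-Ahx-Ub-VS (0.5 µM final, 1 h) followed a 3 h triplicate treatment of HEK293T lysate (495 µg per sample, Tris/CHAPS/IGEPAL buffer with protease inhibitors) with fragment at 200 µM or vehicle. Labelled DUBs were NeutrAvidin-enriched, digested with LysC and trypsin, and run by diaPASEF LC-MS/MS. The values, average log2 fragment/vehicle ratios by unpaired t-test, come from global-median-normalised Spectronaut label-free quantities. Proteins with ≥2 unique peptides were used.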

OTUD7B = molecular target: T2, OTUD7B (UniProt Q6GQQ9)
T2 sequence (whole entry): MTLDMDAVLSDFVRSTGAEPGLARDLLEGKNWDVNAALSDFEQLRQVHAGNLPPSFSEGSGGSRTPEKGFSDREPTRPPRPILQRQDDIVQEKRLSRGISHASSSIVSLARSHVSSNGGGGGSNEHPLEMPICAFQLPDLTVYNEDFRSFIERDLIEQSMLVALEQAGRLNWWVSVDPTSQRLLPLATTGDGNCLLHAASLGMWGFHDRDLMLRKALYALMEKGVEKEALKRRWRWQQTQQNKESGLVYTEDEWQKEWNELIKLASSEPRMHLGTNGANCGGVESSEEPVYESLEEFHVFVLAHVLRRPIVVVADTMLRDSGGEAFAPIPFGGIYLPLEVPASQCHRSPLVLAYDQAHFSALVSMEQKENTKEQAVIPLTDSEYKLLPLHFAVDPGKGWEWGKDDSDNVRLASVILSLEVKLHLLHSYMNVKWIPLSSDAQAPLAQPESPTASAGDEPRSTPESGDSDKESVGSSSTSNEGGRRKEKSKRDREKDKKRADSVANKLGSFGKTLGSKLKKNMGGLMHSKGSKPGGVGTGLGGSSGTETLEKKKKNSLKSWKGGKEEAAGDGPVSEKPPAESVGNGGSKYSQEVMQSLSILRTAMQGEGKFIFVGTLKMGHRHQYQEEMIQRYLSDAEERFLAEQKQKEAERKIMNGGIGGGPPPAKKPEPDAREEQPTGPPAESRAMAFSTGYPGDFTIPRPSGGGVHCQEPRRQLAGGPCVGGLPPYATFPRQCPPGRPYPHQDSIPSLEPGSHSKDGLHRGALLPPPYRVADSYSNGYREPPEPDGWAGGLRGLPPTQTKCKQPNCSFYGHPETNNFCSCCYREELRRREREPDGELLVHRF
How it was run: as §1

PRPF8 = PRPF8 (UniProt Q6P2Q9)
How it was run: as §1

PSMD7 = molecular target: T3, PSMD7 (UniProt P51665)
T3 sequence (whole entry): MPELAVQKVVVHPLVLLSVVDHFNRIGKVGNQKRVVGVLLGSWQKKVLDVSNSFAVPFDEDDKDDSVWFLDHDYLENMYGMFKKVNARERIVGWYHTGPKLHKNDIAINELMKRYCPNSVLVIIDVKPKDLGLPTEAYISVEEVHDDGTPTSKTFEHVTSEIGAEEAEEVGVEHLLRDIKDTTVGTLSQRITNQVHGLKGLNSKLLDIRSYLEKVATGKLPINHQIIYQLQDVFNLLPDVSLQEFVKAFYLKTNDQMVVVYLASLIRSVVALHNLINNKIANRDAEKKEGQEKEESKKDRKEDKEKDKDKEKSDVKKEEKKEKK
How it was run: as §1

UCHL1 = UCHL1 (UniProt P09936)
How it was run: as §1

UCHL3 = molecular target: T4, UCHL3 (UniProt P15374)
T4 sequence (whole entry): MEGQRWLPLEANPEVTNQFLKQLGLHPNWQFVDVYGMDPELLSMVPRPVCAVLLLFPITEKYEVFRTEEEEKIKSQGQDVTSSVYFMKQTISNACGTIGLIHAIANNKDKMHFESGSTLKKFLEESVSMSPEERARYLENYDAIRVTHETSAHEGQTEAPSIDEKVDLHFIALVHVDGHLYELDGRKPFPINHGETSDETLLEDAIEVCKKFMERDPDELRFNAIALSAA
How it was run: as §1

UCHL5 = molecular target: T5, UCHL5 (UniProt Q9Y5K5)
T5 sequence (whole entry): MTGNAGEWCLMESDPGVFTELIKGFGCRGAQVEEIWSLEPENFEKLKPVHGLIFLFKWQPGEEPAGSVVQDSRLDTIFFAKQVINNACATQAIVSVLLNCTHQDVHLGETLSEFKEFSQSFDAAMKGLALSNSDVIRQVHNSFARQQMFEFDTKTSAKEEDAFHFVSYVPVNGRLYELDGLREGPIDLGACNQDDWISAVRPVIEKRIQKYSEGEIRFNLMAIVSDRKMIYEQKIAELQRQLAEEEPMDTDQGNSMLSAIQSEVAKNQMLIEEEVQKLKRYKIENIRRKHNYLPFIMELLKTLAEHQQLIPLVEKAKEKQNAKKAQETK
How it was run: as §1

USP10 = USP10 (UniProt Q14694)
How it was run: as §1

USP15 = molecular target: T6, USP15 (UniProt Q9Y4E8)
T6 sequence (whole entry): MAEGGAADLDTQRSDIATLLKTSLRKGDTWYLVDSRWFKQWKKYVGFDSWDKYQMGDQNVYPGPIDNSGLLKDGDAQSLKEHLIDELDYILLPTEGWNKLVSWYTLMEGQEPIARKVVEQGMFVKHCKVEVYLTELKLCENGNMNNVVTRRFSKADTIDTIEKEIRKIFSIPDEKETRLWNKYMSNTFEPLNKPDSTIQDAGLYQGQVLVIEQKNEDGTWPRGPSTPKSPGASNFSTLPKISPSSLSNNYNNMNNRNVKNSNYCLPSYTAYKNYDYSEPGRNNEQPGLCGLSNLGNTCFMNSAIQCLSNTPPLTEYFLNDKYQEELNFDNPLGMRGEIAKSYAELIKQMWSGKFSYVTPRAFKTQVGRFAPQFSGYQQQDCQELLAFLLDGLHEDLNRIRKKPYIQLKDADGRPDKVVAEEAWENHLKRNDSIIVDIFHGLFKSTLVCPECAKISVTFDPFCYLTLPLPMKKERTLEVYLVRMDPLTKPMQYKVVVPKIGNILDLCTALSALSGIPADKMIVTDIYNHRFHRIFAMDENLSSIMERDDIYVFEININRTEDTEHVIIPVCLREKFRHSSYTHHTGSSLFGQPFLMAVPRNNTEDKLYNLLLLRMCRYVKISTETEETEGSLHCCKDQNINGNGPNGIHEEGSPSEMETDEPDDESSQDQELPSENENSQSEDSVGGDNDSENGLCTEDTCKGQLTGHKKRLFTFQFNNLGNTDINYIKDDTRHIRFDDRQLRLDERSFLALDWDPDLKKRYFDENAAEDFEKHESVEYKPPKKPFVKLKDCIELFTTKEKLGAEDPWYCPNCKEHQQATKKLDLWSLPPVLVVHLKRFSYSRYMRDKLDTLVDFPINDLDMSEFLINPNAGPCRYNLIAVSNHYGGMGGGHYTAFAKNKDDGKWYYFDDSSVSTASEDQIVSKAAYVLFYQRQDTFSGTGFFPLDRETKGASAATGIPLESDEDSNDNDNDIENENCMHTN
How it was run: as §1

USP16 = USP16 (UniProt Q9Y5T5)
How it was run: as §1

Sequence of UCHL1 (P09936 whole entry, looked up): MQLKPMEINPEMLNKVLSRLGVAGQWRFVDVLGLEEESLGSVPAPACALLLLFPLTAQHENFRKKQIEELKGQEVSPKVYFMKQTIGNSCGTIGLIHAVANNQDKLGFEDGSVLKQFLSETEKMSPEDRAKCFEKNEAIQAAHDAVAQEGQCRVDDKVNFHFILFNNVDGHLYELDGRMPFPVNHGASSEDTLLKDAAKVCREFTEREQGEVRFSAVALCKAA
Sequence of USP16 (Q9Y5T5 whole entry, looked up): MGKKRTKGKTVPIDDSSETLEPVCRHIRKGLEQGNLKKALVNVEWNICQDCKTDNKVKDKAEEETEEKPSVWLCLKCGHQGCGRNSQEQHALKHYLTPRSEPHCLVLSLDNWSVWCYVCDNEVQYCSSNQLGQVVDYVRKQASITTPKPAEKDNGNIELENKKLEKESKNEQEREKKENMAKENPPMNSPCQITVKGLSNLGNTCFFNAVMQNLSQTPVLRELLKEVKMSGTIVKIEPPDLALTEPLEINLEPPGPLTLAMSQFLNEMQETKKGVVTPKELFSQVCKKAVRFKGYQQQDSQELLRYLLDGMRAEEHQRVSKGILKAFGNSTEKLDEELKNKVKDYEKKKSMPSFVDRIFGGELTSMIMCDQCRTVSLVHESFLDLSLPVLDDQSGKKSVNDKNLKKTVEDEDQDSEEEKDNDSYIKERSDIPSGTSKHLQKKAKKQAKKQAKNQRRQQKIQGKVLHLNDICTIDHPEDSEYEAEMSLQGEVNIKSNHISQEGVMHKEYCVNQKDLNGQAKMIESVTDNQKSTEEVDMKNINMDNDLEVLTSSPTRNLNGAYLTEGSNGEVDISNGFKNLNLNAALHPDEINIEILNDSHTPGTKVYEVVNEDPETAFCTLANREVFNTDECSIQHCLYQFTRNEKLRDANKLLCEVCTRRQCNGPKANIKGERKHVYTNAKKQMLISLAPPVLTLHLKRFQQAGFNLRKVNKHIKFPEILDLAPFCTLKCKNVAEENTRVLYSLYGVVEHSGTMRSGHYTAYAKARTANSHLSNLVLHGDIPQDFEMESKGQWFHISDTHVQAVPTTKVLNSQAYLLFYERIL
Sequence of USP10 (Q14694 whole entry): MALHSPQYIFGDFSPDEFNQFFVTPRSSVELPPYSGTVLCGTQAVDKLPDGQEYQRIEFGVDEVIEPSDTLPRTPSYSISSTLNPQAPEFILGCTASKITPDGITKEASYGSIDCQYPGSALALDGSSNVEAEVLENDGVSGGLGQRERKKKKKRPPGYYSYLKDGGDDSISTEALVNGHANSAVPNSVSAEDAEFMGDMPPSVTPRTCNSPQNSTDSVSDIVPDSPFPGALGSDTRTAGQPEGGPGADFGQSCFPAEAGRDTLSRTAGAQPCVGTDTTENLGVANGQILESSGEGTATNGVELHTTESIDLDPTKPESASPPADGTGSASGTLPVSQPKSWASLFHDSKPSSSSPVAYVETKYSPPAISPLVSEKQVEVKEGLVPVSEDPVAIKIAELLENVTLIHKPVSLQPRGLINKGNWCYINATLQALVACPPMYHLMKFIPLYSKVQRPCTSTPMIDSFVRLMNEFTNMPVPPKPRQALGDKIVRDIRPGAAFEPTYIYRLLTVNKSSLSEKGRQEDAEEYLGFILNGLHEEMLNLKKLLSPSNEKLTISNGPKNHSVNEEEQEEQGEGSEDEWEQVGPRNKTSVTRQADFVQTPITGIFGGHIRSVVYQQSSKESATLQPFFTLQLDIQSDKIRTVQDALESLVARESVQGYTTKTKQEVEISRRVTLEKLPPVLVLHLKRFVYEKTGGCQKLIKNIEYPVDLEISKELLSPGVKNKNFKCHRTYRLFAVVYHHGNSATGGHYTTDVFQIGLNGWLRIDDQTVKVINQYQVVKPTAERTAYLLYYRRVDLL

SMILES: Cc1cccc(C(CNC(=O)CCl)N2CCOCC2)c1.Cl (stereo not given)
- log2 ratio of Biotin-Ahx-Ub-VS probe labelling (OTUD6B): -0.0947
- log2 ratio of Biotin-Ahx-Ub-VS probe labelling (OTUD7B): -0.255
- log2 ratio of Biotin-Ahx-Ub-VS probe labelling (PRPF8): -0.0193
- log2 ratio of Biotin-Ahx-Ub-VS probe labelling (PSMD7): -0.183
- log2 ratio of Biotin-Ahx-Ub-VS probe labelling (UCHL1): -1.07 (active)
- log2 ratio of Biotin-Ahx-Ub-VS probe labelling (UCHL3): 0.278
- log2 ratio of Biotin-Ahx-Ub-VS probe labelling (UCHL5): -0.182
- log2 ratio of Biotin-Ahx-Ub-VS probe labelling (USP10): -0.0807
- log2 ratio of Biotin-Ahx-Ub-VS probe labelling (USP15): -0.0506
- log2 ratio of Biotin-Ahx-Ub-VS probe labelling (USP16): -0.147
